Measurements from PubChem BioAssay AID1159580 (chemical genetic matrix, 2015).
Hit rate of the full screen: of about 5,500 compounds, about 2,000 (36%) were called active. Not shown: some 18% with an inconclusive outcome. No stated cut-off is given here; in the data, active means normalized growth mostly below about 0.91 (no sharp cut-off); inconclusive means no clear call, values can overlap the other calls; inactive means mostly above about 0.92. Some of the results follow.

Assay: chemical genetic growth profiling, strain panel (AID 1159580);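 further: tested at 20 µM; growth read once vehicle control cultures reached saturation at 30 °C; 1 = growth at the plate median or of vehicle wells; lower values mean less growth of the strain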
Conditions: growth OD

Measured: normalized growth

Cc1cccc(N(C)C(=S)Oc2ccc3ccccc3c2)c1
active: S. cerevisiae deletion strains, locus YLR039C, strain RIC1, hits give low values 1.46 [resistant] | S. cerevisiae deletion strains, locus YLR262C, strain YPT6, hits give low values 1.48 [resistant]
inactive: S. cerevisiae deletion strains, locus YJR075W, strain HOC1, hits give low values 0.971 | S. cerevisiae deletion strains, locus YKL009W, strain mrt4, hits give low values 0.99 | S. cerevisiae deletion strains, locus YKL068W, hits give low values 0.981 | S. cerevisiae deletion strains, locus YKL085W, strain MDH1 (second series), hits give low values 0.979 | S. cerevisiae deletion strains, locus YKL085W, strain MDH1, hits give low values 0.979 | S. cerevisiae deletion strains, locus YKL160W, strain elf1, hits give low values 0.947 | S. cerevisiae deletion strains, locus YKL190W, strain CNB1, hits give low values 0.983 | S. cerevisiae deletion strains, locus YKR001C, strain vps1, hits give low values 1.01 | S. cerevisiae deletion strains, locus YKR026C, strain gcn3, hits give low values 1 | S. cerevisiae deletion strains, locus YKR091W, strain srl3, hits give low values 0.993 | S. cerevisiae deletion strains, locus YLL001W, strain dnm1, hits give low values 0.994 | S. cerevisiae deletion strains, locus YLL026W, hits give low values 0.985 | S. cerevisiae deletion strains, locus YLL041C, strain sdh2, hits give low values 0.987 | S. cerevisiae deletion strains, locus YLR027C, strain aat2, hits give low values 0.99 | S. cerevisiae deletion strains, locus YLR058C, strain SHM2, hits give low values 0.972 | S. cerevisiae deletion strains, locus YLR102C, strain apc9, hits give low values 0.979 | S. cerevisiae deletion strains, locus YLR113W, strain HOG1, hits give low values 0.91 | S. cerevisiae deletion strains, locus YLR221C, strain rsa3, hits give low values 1.02 | S. cerevisiae deletion strains, locus YLR258W, strain gsy2, hits give low values 0.974 | S. cerevisiae deletion strains, locus YLR262C, strain YPT6 (second series), hits give low values 1.13 | S. cerevisiae deletion strains, locus YLR268W, strain sec22, hits give low values 0.971 | S. cerevisiae deletion strains, locus YLR320W, strain mms22, hits give low values 0.98 | S. cerevisiae deletion strains, locus YLR330W, strain CHS5, hits give low values 0.984 | S. cerevisiae deletion strains, locus YLR342W, strain FKS1 (second series), hits give low values 0.995 | S. cerevisiae deletion strains, locus YLR342W, strain FKS1, hits give low values 1.01 | S. cerevisiae deletion strains, locus YLR357W, strain rsc2, hits give low values 0.999 | S. cerevisiae deletion strains, locus YLR370C, strain arc18, hits give low values 1.01 | S. cerevisiae deletion strains, locus YLR371W, strain rom2, hits give low values 0.947 | S. cerevisiae deletion strains, locus YLR384C, strain iki3, hits give low values 0.995 | S. cerevisiae deletion strains, locus YLR418C, strain cdc73, hits give low values 0.904 | S. cerevisiae deletion strains, locus YML016C, strain PPZ1, hits give low values 0.998 | S. cerevisiae deletion strains, locus YML032C, strain rad52, hits give low values 0.991 | S. cerevisiae deletion strains, locus YML120C, strain ndi1, hits give low values 1 | S. cerevisiae deletion strains, locus YML124C, strain tub3, hits give low values 0.969 | S. cerevisiae deletion strains, locus YMR058W, strain fet3, hits give low values 0.994 | S. cerevisiae deletion strains, locus YMR078C, strain ctf18, hits give low values 0.965 | S. cerevisiae deletion strains, locus YMR125W, strain sto1, hits give low values 0.988 | S. cerevisiae deletion strains, locus YMR129W, hits give low values 0.991 | S. cerevisiae deletion strains, locus YMR205C, strain PFK2, hits give low values 0.952 | S. cerevisiae deletion strains, locus YMR223W, strain ubp8, hits give low values 0.955 | S. cerevisiae deletion strains, locus YMR231W, strain pep5, hits give low values 1.03 | S. cerevisiae deletion strains, locus YMR263W, strain SAP30, hits give low values 0.958 | S. cerevisiae deletion strains, locus YMR307W, strain GAS1, hits give low values 0.981 | S. cerevisiae deletion strains, locus YNL067W, strain RPL9B, hits give low values 0.989 | S. cerevisiae deletion strains, locus YNL071W, strain lat1, hits give low values 1.01 | S. cerevisiae deletion strains, locus YNL183C, strain NPR1, hits give low values 0.907 | S. cerevisiae deletion strains, locus YNL209W, strain ssb2, hits give low values 0.999 | S. cerevisiae deletion strains, locus YNL233W, strain BNI4, hits give low values 0.985 | S. cerevisiae deletion strains, locus YNL248C, strain rpa49, hits give low values 0.998 | S. cerevisiae deletion strains, locus YNL250W, strain rad50, hits give low values 0.977 | S. cerevisiae deletion strains, locus YNL271C, strain bni1, hits give low values 1 | S. cerevisiae deletion strains, locus YNL298W, strain CLA4, hits give low values 0.99 | S. cerevisiae deletion strains, locus YNL307C, strain MCK1, hits give low values 0.98 | S. cerevisiae deletion strains, locus YNL322C, strain KRE1 (second series), hits give low values 1 | S. cerevisiae deletion strains, locus YNL322C, strain KRE1, hits give low values 0.982 | S. cerevisiae deletion strains, locus YNR049C, strain mso1, hits give low values 0.999 | S. cerevisiae deletion strains, locus YNR052C, strain pop2, hits give low values 0.986 | S. cerevisiae deletion strains, locus YOL006C, strain TOP1, hits give low values 0.828 | S. cerevisiae deletion strains, locus YOL012C, strain htz1 0.985 | S. cerevisiae deletion strains, locus YOL147C, strain pex11, hits give low values 0.982 | S. cerevisiae deletion strains, locus YOR001W, strain rrp6, hits give low values 1 | S. cerevisiae deletion strains, locus YOR061W, strain CKA2, hits give low values 0.966 | S. cerevisiae deletion strains, locus YOR069W, strain VPS5, hits give low values 0.988 | S. cerevisiae deletion strains, locus YOR070C, strain gyp1, hits give low values 0.992 | S. cerevisiae deletion strains, locus YOR080W, strain dia2, hits give low values 0.981 | S. cerevisiae deletion strains, locus YOR083W, strain WHI5, hits give low values 0.947 | S. cerevisiae deletion strains, locus YOR106W, strain vam3, hits give low values 0.968 | S. cerevisiae deletion strains, locus YOR136W, strain idh2, hits give low values 0.978 | S. cerevisiae deletion strains, locus YOR144C, strain elg1, hits give low values 0.971 | S. cerevisiae deletion strains, locus YOR184W, strain ser1, hits give low values 0.897 | S. cerevisiae deletion strains, locus YOR231W, strain MKK1, hits give low values 0.945 | S. cerevisiae deletion strains, locus YOR265W, strain rbl2, hits give low values 0.969 | S. cerevisiae deletion strains, locus YOR270C, strain vph1, hits give low values 0.942 | S. cerevisiae deletion strains, locus YOR290C, strain snf2, hits give low values 0.999 | S. cerevisiae deletion strains, locus YOR316C, strain cot1, hits give low values 0.975 | S. cerevisiae deletion strains, locus YPL051W, strain arl3, hits give low values 0.988 | S. cerevisiae deletion strains, locus YPL055C, strain LGE1, hits give low values 0.922 | S. cerevisiae deletion strains, locus YPL078C, strain atp4, hits give low values 0.953 | S. cerevisiae deletion strains, locus YPL106C, strain sse1, hits give low values 0.941 | S. cerevisiae deletion strains, locus YPL240C, strain hsp82, hits give low values 0.99 | S. cerevisiae deletion strains, locus YPL256C, strain CLN2, hits give low values 0.931 | S. cerevisiae deletion strains, locus YPR119W, strain clb2, hits give low values 0.963 | S. cerevisiae deletion strains, locus YPR141C, strain kar3, hits give low values 0.973 | S. cerevisiae deletion strains, locus YPR163C, strain tif3, hits give low values 0.976 | S. cerevisiae deletion strains, locus YPR167C, strain met16, hits give low values 0.973 | S. cerevisiae deletion strains, strain wtn01, hits give low values 0.994 | S. cerevisiae strains, strain wild type, hits give low values 1.01
